Screening data from PubChem.
Only some compounds are listed: those with a hit (about 2.4% of all), similar ones and a draw of the others.
AmpC inh no det: Promiscuous and Specific Inhibitors of AmpC Beta-Lactamase (assay without detergent). P00811. AmpC nitrocefin hydrolysis, absorbance 480 nm, no detergent. Potency, µM (highest dose often 28.7 µM). hit rate 1.8% among 71,000
Target sequence (P00811 whole entry, looked up): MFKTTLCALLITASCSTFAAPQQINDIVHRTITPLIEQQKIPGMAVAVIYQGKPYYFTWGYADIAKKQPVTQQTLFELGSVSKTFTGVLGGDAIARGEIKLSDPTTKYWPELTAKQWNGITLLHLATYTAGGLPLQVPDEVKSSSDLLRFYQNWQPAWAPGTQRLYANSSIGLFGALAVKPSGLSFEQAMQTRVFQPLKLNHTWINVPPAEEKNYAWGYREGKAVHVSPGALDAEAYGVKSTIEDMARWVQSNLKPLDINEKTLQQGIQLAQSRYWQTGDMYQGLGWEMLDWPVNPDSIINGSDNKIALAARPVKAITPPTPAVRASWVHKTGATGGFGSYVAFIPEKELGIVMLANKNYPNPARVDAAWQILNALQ
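Enzyme, pH 7.0 phosphate. Compound titrations were pre-incubated with AmpC for 15 min at room temperature before nitrocefin (stock 800 uM) addition; product formation was recorded at 480 nm every 20 s for 4 min.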
Prx2 Sm inh: Schistosoma Mansoni Peroxiredoxins (Prx2). S. mansoni Prx2 activity coupled to TGR/GSH (TGR is thioredoxin glutathione reductase), NADPH fluorescence loss, qHTS. hit rate 0.07% among 65,000. Potency, µM. AID 448, 2006. Schistosoma mansoni peroxiredoxin 2 (Prx2)
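Prx2 inhibition was measured as reduced NADPH consumption when electrons flowed from NADPH through TGR and glutathione to Prx2 and H2O2. Plates were read kinetically over 8 min; enzyme reagents were held at 4 deg C during dispensing.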
AmpC det inh: Promiscuous and Specific Inhibitors of AmpC Beta-Lactamase (assay with detergent). purified AmpC, nitrocefin hydrolysis with detergent. P00811. AID 584, 2007. Potency, µM (highest dose often 28.7 µM). hit rate 0.09% among 71,000; active means well fitted curve in the direction sought with a large enough effect; inconclusive means small, poorly fitted or top-dose-only effect
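E. coli AmpC (5.3 nM) in 20 mM phosphate pH 7.0 with 0.01% Triton X-100, preincubated 15 min RT with compound; nitrocefin (2 uL of 800 uM stock) hydrolysis followed by 480 nm absorbance every 20 s over 4 min.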
LT uptake inh: qHTS Assay for Anthrax Lethal Toxin Internalization; Cells, anthrax lethal toxin internalization, FRET ratio (460/530); Potency, µM (doses to about 40 µM), usual class: inhibitors; hit rate 0.67% among 70,000; further: nearly all actives have a fitted effect of over 50% in size
Numbers stand for hits; 0 = inactive; ? = inconclusive; - = no result given; [ ] = remark or other dose. Unless noted, the call rests on the fitted dose curve.

SMILES | AmpC inh no det | Prx2 Sm inh | AmpC det inh | LT uptake inh
COc1cc(O)c2c(O)c3c(c4c2c1[C@@]1(C4)C(C)=CCCC1(C)C)[C@H](O)[C@@]1(O)CC(=O)C(C(N)=O)=C(O)[C@]1(O)C3=O | 0[5.75 µM] | 0 | 0[5.75 µM] | ?
CCOC(=O)N1CCN(c2c(NCc3cccs3)c(=O)c2=O)CC1 | 4µM[single pt active] | 0 | 0 | 0
Cc1ccccc1OCc1nc(-c2ccc(NC(=O)c3ccc4c(c3)OCO4)cc2)no1 | 13µM | 0 | 0 | 0
CC(CC(=O)O)(CC(=O)O)c1ccccc1 | 0[5.75 µM] | 0 | 0[5.75 µM] | 0[8 µM]
O=C(CSc1nnc(Cc2cc(=O)[nH]c(=O)[nH]2)n1-c1ccc(Cl)cc1)NCC1CCCO1 (configuration not stated) | 0 | 0 | 0 | 0
O=C1c2ccccc2C(Nc2ccc3c(c2)OCCO3)N1c1ccccn1 (configuration not stated) | 0 | 0 | 0 | ?
CC(=O)c1ccc(OCC(O)CN2CCN(Cc3ccccc3)CC2)cc1 (configuration not stated) | 3.98µM[single pt active] | 0 | 0 | 0
CCOc1ccc2nc(NC(=O)C3CCCN(S(=O)(=O)c4c(C)noc4C)C3)sc2c1 (configuration not stated) | 4µM[single pt active] | 0 | 0 | ?
O=C(c1ccc(CS(=O)(=O)c2ccc(Br)cc2)o1)N1CCCC1 | 4µM[single pt active] | 0 | 0 | 0
Cc1ccc(-c2nc(CSCC(=O)N3CCCC3)c(C)o2)cc1 | 0 | 0 | 0 | 0
Oc1cc(Cl)c(Cl)c(Cl)c1 | 0 | - | 0 | 12.6µM
O=C1c2cccnc2C(=O)N1c1cccc(-c2nc3ccccc3o2)c1 | 0 | 0 | 0 | 0
CC(=O)[C@H]1CC[C@@H]2[C@]1(C)CC=C1[C@]23C=C[C@]2(C[C@H](O)CC[C@@]12C)[C@H](C(=O)O)[C@@H]3C(=O)O | 0[5.75 µM] | 0 | 0[5.75 µM] | 0[8 µM]
CC(=O)OCC(=O)[C@@]1(O)CC[C@@H]2[C@@H]3CCC4=CC(=O)CC[C@@]4(C)[C@H]3C(=O)C[C@]21C | 0 | 0 | 0 | 0
O=C(Nc1ccccc1)C1=C(O)CC(c2ccoc2)CC1=Nc1ccccc1 (configuration not stated) | 0 | - | 0 | ?
Cc1cc(-c2cc(C)c(O)c(C(C)(C)C)c2)cc(C(C)(C)C)c1O | 0[5.75 µM] | 0 | 0[5.75 µM] | 2.51µM
CCOc1ccc(-n2c(Cc3cc(=O)[nH]c(=O)[nH]3)nnc2SCc2cccnc2)cc1 | 4µM[single pt active] | 0 | 0 | 0
CN[C@H]1[C@H](C)O[C@@H](O[C@@H]2C/C=C(/C)C/C(C)=C\C=C/CC[C@@H](C)CNC(=O)/C=C\C=C/[C@H]2C)C[C@@H]1O | 0[5.75 µM] | 0 | 0[5.75 µM] | ?
Cc1ccccc1C1CC(c2ccc(Br)cc2)Nc2nc(N)nn21 (configuration not stated) | 0 | 0 | 0 | 0
CCOc1ccccc1N1CSC2=C(C#N)C(c3c(OC)ccc4ccccc34)CC(=O)N2C1 (configuration not stated) | 2.5µM[single pt active] | 0 | 0 | ?
O=C(c1ccc(CSCc2ccccc2F)o1)N1CCN(c2ccc(N3CCOCC3)nn2)CC1 | 0 | 0 | 0 | 7.9µM
OC(CN1C2=NCCCN2c2ccccc21)c1ccc(Cl)cc1 (configuration not stated) | 4µM[single pt active] | 0 | 0 | ?
CC(C)c1cc(C(=O)Nc2cc(Cl)ccc2O)no1 | 0 | 0 | 0 | ?
CC(=O)Oc1ccc(/C=C\C(=O)C[C@@H]2O[C@@H](Oc3cc(OC(C)=O)c4c(c3)O[C@@H](c3ccc(OC(C)=O)cc3)CC4=O)[C@H](OC(C)=O)[C@H](OC(C)=O)[C@@H]2OC(C)=O)cc1 | 0 | 0 | 0 | ?
C=C(C)CSc1nc(N)c(C#N)c(-c2ccc(C)cc2)c1C#N | 6.3µM | 0 | 0 | ?
SMILES | AmpC inh no det | Prx2 Sm inh | AmpC det inh | LT uptake inh
CCOc1ccc(NC(=O)CN2C(=O)COc3ccc(Cl)cc32)cc1 | 3.98µM[single pt active] | 0 | 0 | ?
Cc1cc(C(C)(C)C)c(O)c(C(C)(C)C)c1 | 0 | - | 0 | -
CO[Si](CCCNCCC[Si](OC)(OC)OC)(OC)OC | 0 | - | 0 | 0
Oc1cc(O)c2c(c1)O[C@H](c1ccc(O)c(O)c1)[C@@H](O)[C@@H]2c1c(O)cc(O)c2c1O[C@@H](c1ccc(O)c(O)c1)[C@H](O)C2 | 0[5.75 µM] | 0 | 0[5.75 µM] | 0[8 µM]
Fc1ccccc1N1CCN(CCCNc2ccc3nncn3n2)CC1 | 4µM[single pt active] | 0 | 0 | 0
CSc1ncnc2c1ncn2CC(=O)[C@H]1CC[C@H]2[C@H]3CCC4=CC(=O)CC[C@@]4(C)[C@@H]3CC[C@@]12C | 0[5.75 µM] | 0 | 0[5.75 µM] | ?
COc1ccc2c(c1)CCc1c(C(=O)NCc3ccc(F)cc3)noc1-2 | 4µM[single pt active] | 0 | 0 | ?
COc1ccc(-c2noc(C3CCCN(C(=O)CCc4ccccc4)C3)n2)cc1 (configuration not stated) | 0 | 0 | 0 | 0
CCn1c(=O)c2cc(C(=O)N3CCOCC3)sc2c2ccccc21 | 4µM[single pt active] | 0 | 0 | 0
O=C(Cn1ncc2c1-c1ccccc1OC2)N(Cc1ccco1)C1CCCCC1 | 0 | 0 | 0 | 0
O=C(c1ccc(CS(=O)(=O)c2ccc(Br)cc2)o1)N1CCCCCC1 | 3.2µM[single pt active] | 0 | 0 | ?
Cc1c(Cl)cccc1NC(=O)CN1C(=O)CSc2ncccc21 | 3.2µM[single pt active] | 0 | 0 | ?
CCCCN(CCCC)CCn1cnc2c([nH]c3ccc(OC)cc32)c1=O | 3.98µM[single pt active] | 0 | 0 | 0
O=C(/C=C\c1ccc(O)cc1)c1ccc(O)cc1O | 0 | - | 0 | 0
CC1CCN(c2nc3c(c(=O)[nH]c(=O)n3C)n2Cc2ccccc2)CC1 | 0 | 0 | 0 | 0
Oc1c(Cl)c(Cl)cc(Cl)c1Cl | 0 | - | 0 | 0
O=C(NCc1cccnc1)c1ccccc1Br | 0 | 0 | 0 | 0
O=C(c1ccc(CS(=O)(=O)c2ccc(Br)cc2)o1)N1CCN(C2CCCCC2)CC1 | 0 | 0 | 0 | 0
Cc1ccc(OCCCC(=O)Nc2ccc(S(=O)(=O)Nc3cc(C)on3)cc2)cc1 | 10µM[single pt active] | 0 | 0 | 0
Cc1ccc2oc(=O)c3cc(C(=O)N4CCN(C(=O)c5ccco5)CC4)sc3c2c1 | 0 | 0 | 0 | 0
CCn1c(=O)c2cc(C(=O)N3CCCC3)sc2c2ccccc21 | 4µM[single pt active] | 0 | 0 | 0
Cc1ccccc1-c1nc(CS(=O)(=O)CC(=O)NCCN2CCOCC2)c(C)o1 | 0 | 0 | 0 | 0
CCCCn1c(=S)[nH]c2c(oc3ccc(Cl)cc32)c1=O | 6.3µM | 0 | 0 | 0
Nc1ccc(-c2cc(N)n(-c3ccccc3)n2)cc1 | 0 | 0 | 0 | ?
COc1ccccc1NC(=O)C1=C(C)Nc2ncnn2C1c1cccs1 (configuration not stated) | 0 | 0 | 0 | ?
CCN(CC)CCNC(=O)c1cn(CC)c2ccc(S(=O)(=O)N(C)C)cc2c1=O | 3.2µM[single pt active] | 0 | 0 | 0
C/C(=C\C(=O)c1ccc(C)cc1)Nc1cccc(O)c1 | 0 | - | 0 | 10µM
COc1ccc(C(=O)NCC(=O)NC2=NCCS2)cc1 | 4µM[single pt active] | 0 | 0 | 0
COc1cc(C2C(C(=O)OC(C)C)=C(C)Nc3ncnn32)cc(OC)c1OC (configuration not stated) | 4µM[single pt active] | 0 | 0 | 0
